SENP8 block-1 = blocks the human protease SENP8. Q96LD8. purified SENP8, Z-RLRGG-aminoluciferin cleavage, luminescence. inhibition, % at 10 µM. 330,000 compounds, 1.2% hits; in the data active = inhibition above about 50%
Target sequence (Q96LD8 whole entry, looked up): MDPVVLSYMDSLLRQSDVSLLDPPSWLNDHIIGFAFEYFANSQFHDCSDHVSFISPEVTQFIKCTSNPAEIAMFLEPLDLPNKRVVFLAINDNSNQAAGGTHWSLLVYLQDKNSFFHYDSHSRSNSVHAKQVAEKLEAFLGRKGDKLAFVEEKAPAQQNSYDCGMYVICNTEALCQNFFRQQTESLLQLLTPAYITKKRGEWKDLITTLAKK
HSP90 refold inh = HSP90 refolding inhibition in rabbit reticulocyte lysate; 290,000 compounds, 0.91% hits; luciferase refolding luminescence, 3 h; inhibition, % at 5.6 µM;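 active = inhibition above the screen-wide mean plus 3 SD, computed separately per campaign, cut at about 16% in these data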;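 also: 0% = DMSO wells and 100% = 60 µM geldanamycin wells; inhibitors lower the luminescence because luciferase stays unfolded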
SENP8 block-2 = inhibitors of human SENP8 protease. 360,000 compounds, 0.64% hits. recombinant SENP8, Nedd8 substrate fluorescence. inhibition, % at 20 µM. AID 602440; in the data active = inhibition mostly above about 40%, no sharp cut-off; inactive = mostly below about 27%
SENP7 block = blocks the human protease SENP7; Q9BQF6; recombinant SENP7, Z-RLRGG-aminoluciferin luminescence, 40 min; inhibition, % at 5 µM; 330,000 compounds, 1.5% hits;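 active = inhibition above about 50% at the single test dose, limit read from the data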;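 also: plate controls were DMSO with enzyme for no effect and no enzyme buffer wells for full effect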
LGR2 antag = inhibitors of bursicon-induced Drosophila LGR2 receptor cAMP signaling. inhibition, % at 9.99 µM. HEK293 LGR2, CRE-luciferase, bursicon-stimulated, 4 h. 380,000 compounds, 0.35% hits;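 active = drop in luminescence signal, shown as inhibition above about 50% in the replicate tests, limit read from the data, passing the limit was not always enough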;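 also: agonist challenge used bursicon conditioned medium at about half maximal strength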
SENP6 inh = inhibitors of human SENP6 protease. Recombinant SENP6 catalytic domain, aminoluciferin luminescence. inhibition, % at 10 µM. AID 2599. Q9GZR1. 330,000 compounds, 1.8% hits;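 active = inhibition above about 50% at the single tested dose, limit read from the data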;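 also: plate controls were DMSO wells with enzyme for no effect and DMSO wells lacking enzyme for full effect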
HSP90 confirm = HSP90 inhibition, confirmation assay; 2,300 compounds, 64% hits; shares compounds with HSP90 refold inh; rabbit reticulocyte lysate, luciferase refolding luminescence, 3 h; inhibition, % at 5.9 µM; in the data active = inhibition above about 18%;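 also: 0% = vehicle wells and 100% = reference inhibitor wells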
FLuc counter = counter-screen for HSP90 inhibitors: inhibitors of firefly luciferase | shares compounds with HSP90 refold inh | purified native firefly luciferase, luminescence | inhibition, % at 5.9 µM | 2,300 compounds, 48% hits | AID 1847;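 active = inhibition above the mean inhibition of all tested sample wells plus 3 SD, cut at about 10% in these data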;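 also: 0% = DMSO with luciferase and 100% = wells lacking luciferase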
Numbers without * were called inactive; u = inconclusive; x = not tested or not shown. Only some compounds are listed: those with a hit (about 2.3% of all), similar ones and a draw of the others.

SMILES	SENP8 block-1	HSP90 refold inh	SENP8 block-2	SENP7 block	LGR2 antag	SENP6 inh	HSP90 confirm	FLuc counter
C[C@@H]1CCCCO[C@@H](CN(C)C(=O)CCC(F)(F)F)[C@H](C)CN([C@H](C)CO)C(=O)c2cc(NS(=O)(=O)c3cccs3)ccc2O1	x	x	x	x	-3	x	x	x
Cc1ccc(NC(=S)NC(=O)C2CC2)c(C)c1	-14	31*	7	-10	-39	-12	-10	-18
C[C@H]1CCCCO[C@H](CN(C)C(=O)Nc2cccc3ccccc23)[C@@H](C)CN([C@@H](C)CO)C(=O)c2cc(NS(=O)(=O)c3ccc(Cl)cc3)ccc2O1	x	x	x	x	0	x	x	x
CC(=O)Oc1cc(OC(C)=O)c2c(C)cc(=O)oc2c1	-9	21*	-496	8	x	-6	-2	-4
CO[C@@H]1CN(C)C(=O)c2ccc(NC(C)=O)cc2OC[C@@H](C)N(C(=O)c2ccccc2)C[C@@H]1C	x	x	x	x	-2	x	x	x
CCC(=O)Nc1nc(C)c(-c2csc(Nc3ccc(S(=O)(=O)Nc4cc(C)on4)cc3)n2)s1	x	4	x	x	x	x	x	x
C(=NN1CCCCCC1)c1ccccc1	x	x	11	x	x	x	x	x
C/C=C/c1ccc2c(c1)O[C@H](CN(C)Cc1cccc(F)c1)[C@H](C)CN([C@@H](C)CO)S2(=O)=O	x	x	x	x	16	x	x	x
C/C=C/c1ccc([C@@H]2[C@H](CO)N(CCC(F)(F)F)C23CN(C(=O)COC)C3)cc1	x	x	x	x	2	x	x	x
Cc1nnc(N/N=C/c2cc(C)n(-c3ccc(F)cc3)c2C)n1N	6	19*	32	4	x	12	-6	-7
Cn1c2ccccc2c(=O)c2ccc(C#Cc3ccc(N)cc3)cc21	7	24*	-486	-5	x	-18	31*	0
Cn1c(-c2ccc(F)cc2)cnc1SCC(=O)N1CCCCC1	-3	18*	17	1	x	-1	27*	19*
CNC(=S)N/N=C/c1ccc(-c2ccc(C(=O)O)cc2)o1	-6	34*	-449	0	5	0	37*	-2
CC(C)c1ccc(C(=O)NC2=NCCS2)cc1	2	18*	15	12	14	34	42*	38*
CCOc1ccccc1Nc1nc(-c2sc(NC(=O)c3ccccc3)nc2C)cs1	59*	46*	x	64*	x	72*	25*	-6
C[C@@H]1CN([C@@H](C)CO)C(=O)c2cc(C#CC3CCCC3)cnc2O[C@@H]1CN(C)S(=O)(=O)c1cccc(F)c1	x	x	x	x	12	x	x	x
CCCCCN=Cc1c(C)[nH]n(-c2nc3ccccc3s2)c1=O	14	26*	16	16	60*	33	12	1
C[C@H]1CN([C@@H](C)CO)C(=O)c2cc(-c3ccccc3)cnc2O[C@@H]1CN(C)C(=O)NC1CCCC1	x	x	x	x	12	x	x	x
CC1C(=O)Nc2ccccc2N1C(=O)C1CC1 (stereo not drawn)	5	6	38	4	3	7	x	x
CC(=O)C(C(C)=O)c1c(Cl)c(O)c(O)c2c(C(=O)c3ccccc3)coc12	-10	0	29	-6	u	-28	x	x
Cc1c(/C(O)=C2/C(=O)C(=O)N(Cc3cccnc3)C2c2ccccn2)cnn1-c1ccccc1 (stereo not drawn)	-6	75*	-18	8	87*	-6	24*	30*
CCn1c(C)nc2cc(N)ccc21	-3	34*	25	-2	-6	0	8	-2
COc1ccc(-c2cn3c(C)c(C(=O)NCCN4CCOCC4)sc3n2)cc1	0	73*	-8	6	x	1	69*	-2
CO[C@H]1CN(C)C(=O)c2cc(NC(=O)C3CCC3)ccc2OC[C@@H](C)N(Cc2ccncc2)C[C@@H]1C	x	x	x	x	-2	x	x	x
O=C(O)c1cccc(N/N=C/c2ccc(-c3ccccc3)cc2)c1	x	28*	-65	x	14	x	54*	67*
O=C(Cn1ncc2c([nH]c3ccccc32)c1=O)N1CCc2ccccc2C1	0	-5	2	-2	3	7	x	x
COc1ccc(C[C@H]2CN3C(=NC[C@@H]3C(C)C)N2CCNC(=O)c2ccc(C)c(Br)c2)cc1	-5	18*	13	-3	x	-6	3	-7
CC(=O)c1sc(NC(=O)c2c(F)cccc2F)nc1C	-8	2	8	2	x	-12	x	x
